This passage reports outcome and AC50 results from PubChem BioAssay (EPA / NIEHS).

The AC50 is the concentration giving half of the maximal activity seen.

Active and inactive are the calls of the source. The calls were made as follows: active = hit-call score of the fitted dose curve at least 0.9, where 1 is the maximum; inactive = score below 0.9.

The nature of this assay: STM_H9_CystineISnorm_perc: Stemina devTOX quickPredict H9 human embryonic stem cell (hESC)-based Assay for Cystine (CYSS) Metabolite Biomarker, Normalized (AID 2283713). The gist of the method: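 Undifferentiated H9 hESCs were exposed to compound for 72h, with medium and compound replaced every 24h. Final-24h conditioned medium was deproteinized and analyzed by UPLC-HRMS. Cystine EIC area was normalized to spiked C13 standard and 0.1% DMSO median.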
With `Oc1ccc(C(c2ccc(O)cc2)(C(F)(F)F)C(F)(F)F)cc1`, the result was inactive.

For `ClC1=C(Cl)[C@]2(Cl)[C@@H]3[C@H]4C[C@H]([C@@H]5O[C@H]45)[C@@H]3[C@@]1(Cl)C2(Cl)Cl`, the AC50 was 78.7 µM (active).

For `COS(=O)(=O)OC`, the result was inactive.

For the compound `CCC(C)c1cc([N+](=O)[O-])cc([N+](=O)[O-])c1O` (configuration not stated), the outcome was inactive.

Turning to `CO/C=C(/C(=O)OC)c1ccccc1COc1cccc(C(F)(F)F)n1`, the result was inactive.

Turning to `ClC1=C(Cl)[C@]2(Cl)[C@@H]3[C@@H]4C[C@@H]([C@H]5O[C@@H]45)[C@@H]3[C@@]1(Cl)C2(Cl)Cl`, the result was inactive.

On to `O=NN(c1ccccc1)c1ccccc1`, for which the result was inactive.

On to `CCCCCCCCCC[N+](C)(C)CCCCCCCCCC`, for which the concentration at half-maximal activity (AC50) is 2.44 µM (active).

On to `CCCCCCOC(=O)c1ccccc1C(=O)OCCCCCC`, for which the outcome was inactive.

With `CCSC(=O)N(CC)C1CCCCC1`, the AC50 was 32.1 µM (active).

Regarding `Clc1ccc(C(c2ccccc2Cl)C(Cl)(Cl)Cl)cc1` (configuration not stated), the AC50 is 54.5 µM (active).

Consider `CCOCCOC(C)=O`, for which the outcome was inactive.

For `Cc1cc(O)ccc1Cl`, the result was inactive.

For the compound `C1CC2OC2CC1C1CO1` (configuration not stated), the concentration at half-maximal activity (AC50) was 47 µM (active).

In the case of `C=CC(=O)NCNC(=O)C=C`, the concentration at half-maximal activity (AC50) is 81.3 µM (active).

With `Clc1ccc(C(Cl)(Cl)Cl)cc1`, the AC50 was 77.8 µM (active).

Take `C=CC(N)=O`: the result was inactive.

Regarding `CCC(=O)O[C@H]1CC[C@H]2[C@@H]3CCC4=CC(=O)CC[C@]4(C)[C@H]3CC[C@]12C`, the half-maximal activity concentration (AC50) was 20.6 µM (active).

For the compound `CCCCCCCCOC(=O)c1ccccc1C(=O)OCCCCCCCC`, the result was inactive.

In the case of `CC1=C2C[C@H]3[C@@H](CC=C4C[C@@H](O)CC[C@@]43C)[C@@H]2CC[C@]12O[C@@H]1C[C@H](C)CN[C@H]1[C@H]2C`, the outcome was inactive.

Regarding `Nn1cnnc1`, the result was inactive.

On to `CCNc1nc(NC(C)C)nc(SC)n1`, for which the concentration at half-maximal activity (AC50) is 34.3 µM (active).
